# Assay outcomes deposited in PubChem by several laboratories.
# Hits are enriched below; roughly 2.8% of the tested compounds scored in any of these assays.
# Wee1 stabilizer: human Wee1 degradation inhibition, primary screen; P30291; HeLa Luc-Wee1K328M stability, luciferase luminescence; 100% = proteasome inhibitor MG132 effect; reporter increase, % at 5 µM; 220,000 tested, 1.2% active;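 active means activation above the mean of all tested compounds plus 3 SD, set per screening run, cut at about 8.8% in these data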;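 further: cells exposed to compound for 20 h before luminescence read; 0% = DMSO alone and 100% = MG132 at 30 µM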
# HSV augment: HSV replication enhancement. HSV replication augmentation in cells, fold increase. 220,000 tested, 0.005% active. maximum fold increase. AID 1956; in the data active means maximum fold increase above about 1.5; tested in PC3 cells
# PGE2 EP2 inh: EP2 receptor (human) inhibition | P43116 | C6 glioma cells expressing human EP2, cAMP TR-FRET; cells stimulated with saturating PGE2 | inhibition, % at 25 µM | 260,000 tested, 0.52% active;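 active means percent inhibition above 40 after rounding to a whole number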;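 further: rat C6 glioma host cells with rolipram phosphodiesterase inhibitor present; the protocol text gives 20 µM as final concentration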
# EP2 modulator: EP2 receptor (human) modulation; EP2-expressing cells, cAMP HTRF FRET, PGE2 co-stimulation; P43116; 260,000 tested, 0.83% active; induction, % at 25 µM;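 active means compounds whose cAMP rise, as percent of the full-agonist control response, exceeds 60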;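 further: rat C6 glioma line stably carrying human EP2 under a CMV promoter; the protocol text gives 20 µM as final concentration; 100% = response of wells given 1 µM PGE2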
# Furin inh: blocks human furin protease activity; P09958; purified furin, fluorogenic substrate cleavage; inhibition, % at 20 µM or 30 µM; 220,000 tested, 0.061% active; in the data active means inhibition above about 25%
# Target sequence (P09958 108-714 limits assumed): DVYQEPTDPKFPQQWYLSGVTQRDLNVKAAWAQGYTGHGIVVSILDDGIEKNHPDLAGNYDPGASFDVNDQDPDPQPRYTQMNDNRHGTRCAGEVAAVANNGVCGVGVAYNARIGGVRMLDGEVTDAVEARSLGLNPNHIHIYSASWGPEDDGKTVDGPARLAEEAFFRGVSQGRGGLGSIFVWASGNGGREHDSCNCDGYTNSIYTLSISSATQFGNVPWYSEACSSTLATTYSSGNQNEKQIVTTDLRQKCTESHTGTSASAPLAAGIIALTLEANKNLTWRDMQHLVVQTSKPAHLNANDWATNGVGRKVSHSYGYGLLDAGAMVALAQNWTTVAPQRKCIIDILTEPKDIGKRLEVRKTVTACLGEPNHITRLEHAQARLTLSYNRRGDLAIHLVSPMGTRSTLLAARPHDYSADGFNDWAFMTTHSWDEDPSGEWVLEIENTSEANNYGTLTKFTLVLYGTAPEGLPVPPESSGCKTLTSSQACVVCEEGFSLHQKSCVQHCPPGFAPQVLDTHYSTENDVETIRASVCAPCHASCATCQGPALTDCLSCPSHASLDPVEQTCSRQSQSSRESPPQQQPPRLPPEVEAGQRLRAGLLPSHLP
# NCF1 inh: p47phox (human) inhibition; AID 1274; p47phox/p22phox peptide binding, fluorescence polarization, 2 h; P14598; inhibition, % at 24.7 µM; 220,000 tested, 0.53% active;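 active means inhibition above about 30%, limit read from the data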;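 further: 0% = p47phox with labelled peptide and 100% = labelled peptide alone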
# * = called active by the depositor; i = inactive; . = no result given; ! = a repeat was not active.
SMILES,Wee1 stabilizer,HSV augment,PGE2 EP2 inh,EP2 modulator,Furin inh,NCF1 inh
COc1cccc(NC(=S)NCCN2CCOCC2)c1,2,i,4,10,-27,-14
O=C(COC(=O)Cc1n[nH]c(=O)c2ccccc12)Nc1ccc(Cl)cc1F,8.9*,i,6,3,-27,-4
CCc1nnc(NC(=O)CCCOc2ccc(C)cc2)s1,.,.,12,-17,.,.
COc1ccc(NC(=O)N(CCc2cccc(C)c2)Cc2cc3c(C)ccc(C)c3[nH]c2=O)cc1,.,.,13,38,.,.
c1ccc2[nH]c(-c3ccncc3)nc2c1,-2,i,2,0,-6,30*!
CN(C)c1ccc(/C=c2\sc3nc(-c4ccccc4)nn3c2=O)cc1,-1,.,.,35,-21,42*
Cc1ccc(OCC(=O)Nc2nc3ccc(S(C)(=O)=O)cc3s2)c(C)c1,.,.,8,-44,.,.
Cc1ccccc1CNCc1cccnc1,0,i,6,6,-5,5
CC(C)[C@@H](N)C(=O)N/N=C/c1ccc2ncccc2c1,18*,i,9,7,-10,-7
CCOC(=O)c1c(NC(=O)CSc2nnc(-c3ccc(F)cc3)o2)sc(C)c1C,.,.,9,53,.,.
COc1ccccc1-n1cnc2c(c1=O)c1nc3ccccc3nc1n2-c1ccc(C)c(C)c1,-1,i,8,31,-12,35*
Cc1cc(NC(=O)c2cc3cccc([N+](=O)[O-])c3[nH]2)ccc1F,17*,i,10,-22,-17,-36
O=S(=O)(c1cccs1)N1CN(Cc2ccccc2)c2nc3ccccc3nc21,-1,i,14,30,-10,-10
C=CCn1c(SCc2c(C)noc2C)nc2cc(C(=O)O)ccc2c1=O,-3,i,5,20,-17,-6
COC(=O)c1onc(-c2c(Cl)cccc2Cl)c1C(=O)OC,-1,i,14,-12,-7,47*
Nn1c(SCc2ccccc2F)nnc1-c1cccnc1,6,i,8,-6,-11,-13
O=C(Nc1ccccc1Cl)c1ccccc1Cc1ccccc1,1,i,0,64*,-22,-10
O=C(c1ccc(S(=O)(=O)N2CCCCC2)cc1)N1CCN(c2ccccc2F)CC1,0,i,5,5,-23,-20
Cc1cc(C(=O)CSc2cccc[n+]2[O-])c(C)n1-c1ccc(Br)cc1,9.6*,i,11,2,-25,-9
CCCC1C(=O)N(c2ccccc2)C1c1ccccc1 (centres undefined),-4,i,-3,64*,-16,-2
O=C1c2ccccc2C(=O)c2c(NCCCN(CCO)CCO)cccc21,5,i,16,-77,-18,37*
CC(C)(C)NC(=O)CSc1nnc(-c2ccncc2)n1C1CCCCC1,.,.,7,15,.,.
CC1CCc2c(C(=O)NCc3ccccn3)csc2C1 (centres undefined),9.0*,i,7,-24,-4,14
CCCN1/C(=C2/SC(=S)N(CC)C2=O)C=Cc2ccccc21,1,i,11,63*,-9,29
Cc1nnc(NC(=O)C2CCCO2)s1 (centres undefined),-2,i,9,-15,-18,-67
SMILES,Wee1 stabilizer,HSV augment,PGE2 EP2 inh,EP2 modulator,Furin inh,NCF1 inh
Cc1cc2c(SCc3ccccc3Cl)nc(N)nc2nc1C,.,.,10,-16,.,.
O=C(CSc1nc2ccccc2s1)NC1CCS(=O)(=O)C1 (centres undefined),11*,i,14,18,-4,-7
CCOc1cc(N2CCOCC2)c(OCC)cc1NS(=O)(=O)c1ccc(Cl)s1,-1,i,19,-11,-20,59*
OC(CN1CCC2(CC1)CC(O)c1ccc3ccccc3c1O2)c1ccc(Cl)cc1 (centres undefined),.,.,50*,-86,.,.
Cn1c(=O)n(C)c2cc(S(=O)(=O)Nc3ccc(O)cc3)ccc21,.,.,6,-18,.,.
CCOC(=O)Cn1nnnc1C(C(C)C)N(Cc1cc2cc(C)c(C)cc2[nH]c1=O)C1CCCC1 (centres undefined),.,.,4,34,.,.
O=C(O)c1cccc(S(=O)(=O)Nc2ccccn2)c1,.,.,63*,-36,.,.
Oc1ccccc1C=NCCCCCCN=Cc1ccccc1O,3,i,5,62*,-27,-12
COc1ccc(C(CNS(=O)(=O)N2CCCC2)c2c[nH]c3ccccc23)cc1 (centres undefined),.,.,5,9,.,.
CCOC(=O)c1c(-c2ccc(OC)c(OC)c2)csc1NC(=O)CC,.,.,9,4,.,.
CCOC(=O)CSc1nc2ccc(C)cc2cc1CC,.,.,12,62*,.,.
S=C(N/N=C/c1ccc2ncccc2c1)Nc1cccnc1,1,i,12,-68,3,-8
CC(C)C(=O)Nc1ccc(N2CCCC2)c(Cl)c1,-2,i,5,-7,-3,-9
COc1ccccc1Nc1nc(NCc2ccco2)nc(N)c1[N+](=O)[O-],3,i,11,22,-25,-7
Cc1ccc2nc(C(C)O)[nH]c2c1 (centres undefined),9.5*,i,1,5,-9,-8
Nc1nnc(-c2ccncc2)s1,-1,i,11,20,-8,-12
Cc1cc(C)n(-c2ncnc3sc(-c4ccccc4)cc23)n1,.,.,16,44,.,.
COc1cc(/C=C2/SC(=O)N(Cc3ccccc3Cl)C2=O)ccc1OCc1ccncc1,0,i,0,28,-22,31*
O=C(CSc1nnc(-c2ccccc2)n1-c1ccccc1)c1ccc[nH]1,0,i,5,22,-12,4
O=C(c1ccccc1)c1cnc(-c2ccccc2)s1,10*,i,10,-19,-16,-6
COc1ccccc1NS(=O)(=O)c1cccc(NC(=O)NCCCl)c1,11*,i,15,-26,-7,4
CCCNc1nc(-c2ccccc2)c(C(=O)OCC)cc1C#N,6,i,10,37,-21,6
CCCOc1ccc(-c2nnc(-c3cccs3)o2)cc1,1,i,9,28,-36,0
